# Results published in PubChem BioAssay (Tox21).
# Several values for one entry are separate records, joined by “and”; a condition that tells them apart may be missing. Identical values can stand only once. Results filed as inconclusive are left out. Some compounds were tested as several samples or in several runs, with calls that do not always agree. Activity calls are given as the source filed them. Unless noted, calls come from the whole dose curve; as a rule, active = well fitted curve in the direction sought with a large enough effect in the repeat runs; inconclusive = weak or mixed curves; inactive = no such curve, though single readings can be large; an effect the other way counts as inactive or inconclusive.
# Key:
# [1] = qHTS assay to identify small molecule antagonists of the glucocorticoid receptor (GR) signaling pathway - cell viability counter screen (AID 720693); note: nearly all actives have a fitted effect of over 55% in size
# [2] = qHTS assay for identifying genotoxic compounds that show differential cytotoxicity against isogenic chicken DT40 cell lines with known DNA damage response pathways - wild type cell line (AID 743012); note: nearly all actives have a fitted effect of over 60% in size
# Outline: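 Quantitative HTS on parental DT40 cells: 40 h compound treatment at 37 C/5% CO2, with viability then determined by CellTiter-Glo luminescence. Values serve as the DNA repair-proficient reference for differential cytotoxicity.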
# [3] = qHTS assay for identifying genotoxic compounds that show differential cytotoxicity against isogenic chicken DT40 cell lines with known DNA damage response pathways - Rev3 mutant cell line (AID 743014); note: nearly all actives have a fitted effect of over 55% in size
# [4] = qHTS assay for identifying genotoxic compounds that show differential cytotoxicity against isogenic chicken DT40 cell lines with known DNA damage response pathways - Rad54/Ku70 mutant cell line (AID 743015); note: nearly all actives have a fitted effect of over 60% in size
# [5] = qHTS assay to identify small molecule antagonists of the androgen receptor (AR) signaling pathway - cell viability counter screen (AID 743033; note: nearly all actives have a fitted effect of over 45% in size)
# [6] = qHTS assay to identify small molecule antagonists of the androgen receptor (AR) signaling pathway using the MDA cell line - cell viability counter screen (AID 743041; note: nearly all actives have a fitted effect of over 45% in size)
# Outline: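 R1881-driven MDA-kb2 AR-luc cells, 3,000/well, were dosed with library compounds for 16 h; cell health came from CellTiter-Fluor fluorescence in the reporter wells.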
# [7] = qHTS assay to identify small molecule antagonists of the thyroid receptor (TR) signaling pathway - cell viability counter screen (AID 743064); note: nearly all actives have a fitted effect of over 50% in size
# Outline: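 Rat GH3 pituitary tumor cells stably expressing two TR response elements driving luciferase were plated, rested 4 h, then dosed with library compounds and T3 (1 nM final). After 23.5 h at 37 °C, CellTiter-Fluor was added for 30 min and fluorescence recorded.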
# [8] = target: Androgen receptor (Homo sapiens) (UniProt P10275); assay: qHTS assay to identify small molecule antagonists of the androgen receptor (AR) signaling pathway (AID 743035; active = well fitted inhibition curve with a large enough effect in the signal ratio in the repeat runs, not every such curve was filed as active; the % refers to the signal ratio)
# Sequence of Androgen receptor (Homo sapiens) (P10275 whole entry, looked up): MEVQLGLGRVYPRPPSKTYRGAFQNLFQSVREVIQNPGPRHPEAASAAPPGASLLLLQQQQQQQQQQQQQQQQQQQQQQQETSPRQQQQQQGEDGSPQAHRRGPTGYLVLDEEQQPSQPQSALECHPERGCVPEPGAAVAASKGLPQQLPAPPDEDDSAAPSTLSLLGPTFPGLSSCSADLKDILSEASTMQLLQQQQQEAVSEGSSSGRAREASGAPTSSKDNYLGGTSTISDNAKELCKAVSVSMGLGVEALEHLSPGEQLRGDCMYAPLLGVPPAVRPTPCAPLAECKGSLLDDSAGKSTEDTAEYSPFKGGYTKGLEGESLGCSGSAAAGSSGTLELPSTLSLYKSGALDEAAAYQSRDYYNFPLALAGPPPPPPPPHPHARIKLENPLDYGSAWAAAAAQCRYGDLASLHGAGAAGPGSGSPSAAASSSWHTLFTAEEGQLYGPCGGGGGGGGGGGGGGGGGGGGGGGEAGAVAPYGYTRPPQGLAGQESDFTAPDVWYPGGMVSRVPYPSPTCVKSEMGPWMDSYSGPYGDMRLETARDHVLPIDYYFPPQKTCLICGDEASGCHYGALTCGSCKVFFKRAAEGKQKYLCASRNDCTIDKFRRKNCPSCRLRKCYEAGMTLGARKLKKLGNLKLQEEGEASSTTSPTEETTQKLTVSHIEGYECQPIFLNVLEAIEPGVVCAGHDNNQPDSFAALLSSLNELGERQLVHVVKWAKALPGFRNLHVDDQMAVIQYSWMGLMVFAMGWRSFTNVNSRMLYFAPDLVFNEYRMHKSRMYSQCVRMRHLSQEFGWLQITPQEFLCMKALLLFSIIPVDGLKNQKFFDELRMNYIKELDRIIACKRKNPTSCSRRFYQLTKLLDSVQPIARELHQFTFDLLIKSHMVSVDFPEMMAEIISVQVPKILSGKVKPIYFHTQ
# Outline: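 Cell line: GeneBLAzer AR-UAS-bla GripTite (HEK293). Stimulus: R1881 added after compound. Exposure: 16 h, 37C, 5% CO2. Readout: LiveBLAzer B/G FRET fluorescence after 2 h at room temperature.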
# [9] = target: Androgen receptor (Homo sapiens) (UniProt P10275); assay: qHTS assay to identify small molecule agonists of the androgen receptor (AR) signaling pathway using the MDA cell line (AID 743040; note: nearly all actives have a fitted effect of over 20% in size)
# Outline: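 After a 5 h incubation at 37C and 0% CO2, MDA-kb2 reporter cells were dosed with compounds in DMSO and kept 16 h under the same conditions. Luciferase activity was then read as luminescence with ONE-Glo.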
# [10] = target: Androgen receptor (Homo sapiens) (UniProt P10275); assay: qHTS assay to identify small molecule antagonists of the androgen receptor (AR) signaling pathway using the MDA cell line (AID 743042; note: nearly all actives have a fitted effect of over 55% in size)
# Outline: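 Antagonist mode: compounds plus R1881 agonist added to MDA-kb2 AR-luc cells, incubated 16 h at 37C. Luciferase reporter luminescence quantified, with multiplexed CellTiter-Fluor readout for cell viability.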
# % is set by controls: 0 for no effect and ±100 for the full control effect; potency is the fitted concentration of half-maximal effect.
Compound,Potency [1],Potency [2],Potency [3],Potency [4],Potency [5],Potency [6],Potency [7],Potency [8],Potency [9],Potency [10]
Clc1ccc(C(Cl)(Cl)Cl)c(Cl)c1,inactive,inactive,inactive,inactive,inactive,inactive,inactive,,,
ClC1=C(Cl)C2(Cl)C3C(Cl)C(Cl)CC3C1(Cl)C2(Cl)Cl (stereo unspecified),inactive,inactive and 21.7 µM (active),30.6 µM (active),24.3 µM (active),,inactive,21.6 µM (active) and 24.3 µM (active),48.8 µM (active) and 43.6 µM (active),inactive,inactive
C[C@@H]1O[C@@H](O[C@@H]2C=C3CC[C@@H]4[C@H](CC[C@]5(C)[C@@H](c6ccc(=O)oc6)CC[C@]45O)[C@@]3(C)CC2)[C@H](O)[C@H](O)[C@H]1O,0.091 µM (active),0.127 µM (active),0.101 µM (active),0.127 µM (active),0.0057 µM (active),inactive,inactive,,,
O=C(NC(=O)c1c(F)cccc1F)Nc1cc(Cl)c(OC(F)(F)C(F)F)c(Cl)c1,inactive,inactive,inactive,21.7 µM (active),inactive,inactive,inactive,,inactive,inactive
CC(C)[C@H](C(=O)OC(C#N)c1cccc(Oc2ccccc2)c1)c1ccc(OC(F)F)cc1 (stereo partly specified),inactive,24.3 µM (active),34.4 µM (active),27.3 µM (active),inactive,,inactive,,,
C=CC(=O)OCC(COC(=O)C=C)(COC(=O)C=C)COC(=O)C=C,8.71 µM (active),0.77 µM (active),0.969 µM (active),0.686 µM (active),6.92 µM (active),,2.73 µM (active),4.36 µM (active),inactive,1.93 µM (active)
CC1(c2ccc(Oc3ccccc3)cc2)OC(=O)N(Nc2ccccc2)C1=O (stereo unspecified),22 µM (active),1.09 µM (active),0.869 µM (active),0.774 µM (active),,,,,,
C[C@@H]1CC[C@@]2(OC1)O[C@H]1[C@@H](O)[C@H]3[C@@H]4CC[C@H]5C[C@@H](O[C@@H]6O[C@H](CO)[C@H](O[C@@H]7O[C@H](CO)[C@@H](O)[C@H](O[C@@H]8OC[C@@H](O)[C@H](O)[C@H]8O)[C@H]7O[C@@H]7O[C@H](CO)[C@@H](O)[C@H](O[C@@H]8O[C@H](CO)[C@@H](O)[C@H](O)[C@H]8O)[C@H]7O)[C@H](O)[C@H]6O)[C@H](O)C[C@]5(C)[C@H]4CC[C@]3(C)[C@H]1[C@@H]2C,16.4 µM (active),16.3 µM (active),4.09 µM (active),2.05 µM (active),2.32 µM (active),,2.05 µM (active),,inactive,8.17 µM (active)
O=c1[nH]c2ccccc2n1C1CCN(CCCC(c2ccc(F)cc2)c2ccc(F)cc2)CC1,5.49 µM (active),5.31 µM (active) and 6.11 µM (active),10.6 µM (active) and 21.7 µM (active),8.41 µM (active) and 9.69 µM (active),inactive and 17.4 µM (active),inactive,,,,
CC(C)CC(C)(c1ccc(O)cc1)c1ccc(O)cc1,49 µM (active),inactive,27.4 µM (active) and 38.6 µM (active),54.6 µM (active),55.1 µM (active),,54.6 µM (active) and 54.5 µM (active),,,
CCOCn1c(-c2ccc(Cl)cc2)c(C#N)c(Br)c1C(F)(F)F,3.47 µM (active),1.93 µM (active),2.17 µM (active),1.54 µM (active),0.871 µM (active),3.86 µM (active),6.11 µM (active),,,
CCC(C)c1cc([N+](=O)[O-])cc([N+](=O)[O-])c1OC(=O)C=C(C)C (stereo unspecified),inactive,21.7 µM (active),27.3 µM (active),19.3 µM (active),,,,,inactive,
CC(C)OC(=S)S,inactive,24.3 µM (active),27.3 µM (active),24.3 µM (active),17.4 µM (active),inactive,inactive,,,
CC1(C)CC/C(=C/c2ccc(Cl)cc2)C1(O)Cn1cncn1 (stereo unspecified),inactive,21.6 µM (active),60.8 µM (active),55.2 µM (active),,,,,9.63 µM (active),
CC(c1ccc(O)cc1)c1ccc(O)cc1,inactive,inactive,inactive,inactive,inactive,inactive,inactive,,,
COc1cccc(C(=O)CCN[C@@H](C)[C@H](O)c2ccccc2)c1,inactive,6.68 µM (active),16.8 µM (active),13.3 µM (active),,,13.3 µM (active),inactive,inactive,
CC(=O)[O-].[Tl+],inactive,2.75 µM (active),1.73 µM (active),1.73 µM (active),,,,,,
CC(C)CC(C)N (stereo unspecified),inactive,inactive,inactive,inactive,inactive,inactive,inactive,,,
CCC[CH2][Sn]([CH2]CCC)([CH2]CCC)[O]C(=O)c1ccccc1,1.55 µM (active),0.243 µM (active),0.154 µM (active),0.193 µM (active),0.692 µM (active),,1.22 µM (active),,,
CCCCCCCCCCCCCCCC[N+](C)(C)C,23.9 µM (active) and 26.6 µM (active) and 34.7 µM (active),473 nM (active) and 934 nM (active) and 969 nM (active),596 nM (active) and 417 nM (active) and 770 nM (active),841 nM (active) and 1.05 µM (active) and 969 nM (active),21.1 µM (active) and 27.5 µM (active),61.1 µM (active),9.44 µM (active) and 20.9 µM (active) and 13.7 µM (active),,,

Compound,Potency [1],Potency [2],Potency [3],Potency [4],Potency [5],Potency [6],Potency [7],Potency [8],Potency [9],Potency [10]
O=C(CCCN1CCC2(CC1)C(=O)NCN2c1ccccc1)c1ccc(F)cc1,inactive,29.8 µM (active),,,,,,,,
CC(=O)O[C@H]1CC[C@@]2(C)C(=CC[C@@H]3[C@@H]2CC[C@]2(C)C(=O)CC[C@@H]32)C1,inactive,inactive,inactive,inactive,inactive,inactive,inactive,,inactive,inactive
C[C@@H]1O[C@@H](O[C@H]2C[C@@H](O)[C@]3(CO)[C@H]4[C@H](O)C[C@]5(C)[C@@H](C6=CC(=O)OC6)CC[C@]5(O)[C@@H]4CC[C@]3(O)C2)[C@H](O)[C@H](O)[C@H]1O,379 nM (active) and 213 nM (active) and 58.5 nM (active),2.11 µM (active) and 1.88 µM (active) and 1.3 µM (active),2.11 µM (active) and 1.88 µM (active) and 517 nM (active),1.88 µM (active) and 580 nM (active),67.4 nM (active) and 53.5 nM (active) and 11.7 nM (active),inactive,inactive,213 nM (active) and 190 nM (active) and 46.5 nM (active),inactive,841 nM (active) and inactive
CCOC(=O)C1(c2ccccc2)CCN(CCC(C#N)(c2ccccc2)c2ccccc2)CC1,inactive,2.98 µM (active) and 5.31 µM (active),3.76 µM (active) and 10.6 µM (active),5.31 µM (active) and 9.44 µM (active),,,,10.7 µM (active) and 13.4 µM (active),inactive,26.6 µM (active) and 53.1 µM (active)
Clc1ccc(-c2ccc(Cl)c(Cl)c2Cl)c(Cl)c1Cl,inactive,inactive,inactive,inactive,inactive,,inactive,,,
FC(Cl)(Cl)Cl,inactive,inactive,inactive,inactive,inactive,inactive,inactive,inactive,1.36 µM (active),inactive
CC(C)CC(C)Nc1ccc(Nc2ccccc2)cc1 (stereo unspecified),48.2 µM (active),26.8 µM (active),16.9 µM (active),15.1 µM (active),21.5 µM (active),,42.5 µM (active),,,
CCCCCCCCCCCCCN1CC(C)OC(C)C1 (stereo unspecified),inactive,54.5 µM (active),27.3 µM (active),30.6 µM (active),inactive,inactive,inactive,,,
Clc1ccc(C(c2ccc(Cl)cc2)C(Cl)(Cl)Cl)cc1,inactive,18.8 µM (active) and 24.3 µM (active),10.6 µM (active) and 7.75 µM (active) and 6.86 µM (active),23.7 µM (active) and 19.3 µM (active),inactive,inactive,18.8 µM (active) and 30.9 µM (active) and 30.6 µM (active),,,
Fc1ccc(Oc2ccnc3cc(Cl)cc(Cl)c23)cc1,inactive,61.1 µM (active),68.6 µM (active),61.1 µM (active),inactive,,,,,
CN(C)CCc1c[nH]c2cccc(O)c12,inactive,30.3 µM (active),60.5 µM (active),42.8 µM (active),inactive,inactive,inactive,,,
CCCCCCCCCCCCCCCC[n+]1ccccc1,25.7 µM (active) and 30.9 µM (active) and 34.2 µM (active),427 nM (active) [middle of 4 runs],380 nM (active) [middle of 4 runs],386 nM (active) [middle of 4 runs],19.2 µM (active) [middle of 4 runs],27.3 µM (active) [middle of 4 runs],16.8 µM (active) [middle of 4 runs],,,
Nc1ccccc1C(=O)OC/C=C/c1ccccc1,inactive,,,,,,,,,
ClC(Cl)=C(Cl)Cl,inactive,inactive,inactive,inactive,inactive,inactive,inactive,,,
CC(C)Oc1cccc(NC(=O)c2ccccc2C(F)(F)F)c1,inactive,15.4 µM (active),15.4 µM (active),30.6 µM (active),inactive,,,,,
CC(C)[C@H](C(=O)O[C@H](C#N)c1cccc(Oc2ccccc2)c1)c1ccc(Cl)cc1,inactive,43.2 µM (active),43.2 µM (active),30.6 µM (active),inactive,inactive,inactive,,,
Cc1c(Cl)c(=O)oc2cc(OP(=O)(OCCCl)OCCCl)ccc12,inactive,,,,,,,,,
CN(C)C(=S)S,inactive,1.36 µM (active) and 1.37 µM (active),,1.36 µM (active) and 2.17 µM (active),15.8 µM (active) and 1.54 µM (active) and 9.77 µM (active),,inactive and 27.1 µM (active) and 2.73 µM (active),,,
[Cl][Sb]([Cl])[Cl],inactive,inactive,inactive,,,,17.2 µM (active),,,
